Calls of active or inactive are those of the source.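 How the source made its calls: active means cell event count below 40, meaning activity score above 60 where score is 100 minus count; inactive means the rest.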
Experiment: LNCaP cell loss by flow event count, confirmation, cytotoxicity control for prostate differentiation activator project, single point (AID 1076);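 further: counts scatter-gated live cells after medium removal discards detached dead cells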
Conditions: flow cytometry event count, 4 d, stronger effect = lower value

| SMILES | cell event count (at 100 µM) | cell event count (event count, at 10 µM) |
| --- | --- | --- |
| CCOC(=O)C1CCN(c2nc3ccccc3nc2C(C#N)C(=O)OCCOC)CC1 (stereo not drawn) | 17 (inactive) | 108 |
| CCn1c(=O)cc(SCC(=O)NCCCN2CCN(c3ccc(F)cc3)CC2)c2ccccc21 | 14 (inactive) | 241 |
| Cc1ccnc(NC(=O)CCC(=O)N(CC(=O)NC2CCCCC2)c2cccc(C)c2C)c1 | 27 (inactive) | 66 |
| COc1ccc(Cl)c(N2CCN(CCCNC(=O)Nc3ccc(C)cc3)CC2)c1 | 19 (inactive) | 128 |
| O=C(NCC1CCCO1)C1CC(c2ccc(Cl)c(Cl)c2)=NO1 (stereo not drawn) | 85 (inactive) | 79 |
| Cc1ccccc1-c1nc(CN2CCC(C(=O)NCC3CCCO3)CC2)c(C)o1 (stereo not drawn) | 71 (inactive) | 139 |
| c1ccc(N2CCN(c3nnc(Cc4cccnc4)c4ccccc34)CC2)nc1 | 40 (inactive) | 434 |
| CCCc1cc(-c2n[nH]c(C)c2-c2ccc(C(=O)OCC)o2)c(O)cc1O | 7 (active) | 71 |
| O=C(c1ccc2c(c1)OCCO2)N1CCCCC1 | 65 (inactive) | 81.5 |
| O=c1cc(N2CCc3ccccc3C2)[nH]c(=O)n1C1CCCCC1 | 143 (inactive) | 76.5 |
| CCn1c(=S)ccc2ccc(OC)cc21 | 139 (inactive) | 118 |
| CCS(=O)(=O)N1CCC(C(=O)NCCCN2CCN(c3ccccc3F)CC2)CC1 | 135 (inactive) | 70.5 |
| Cc1cc(N2C(=O)C3C4C=CC(C4)C3C2=O)ccc1Br (stereo not drawn) | 272 (inactive) | 69.5 |
| CCOc1cccc(-c2nnc3n2N=C(c2cc(OC)ccc2OC)CS3)c1 | 3 (inactive) | 136 |

— PubChem BioAssay AID1076 (NMMLSC, 2008)
